In the library only some 6.2% were active in any assay of this set; here they are far more common.
KB-3-1 tox: kills parental KB-3-1 adenocarcinoma cells; actives 1.4% (n = 400,000); KB-3-1 viability, CellTiter-Glo ATP luminescence, 72 h; Potency, µM (titrated, usually from 46.1 µM), most hits filed as cytotoxic; also: nearly all actives have a fitted effect of over 60% in size
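72 h, 37 °C compound treatment of KB-3-1 parental cells; CellTiter-Glo added, 10 min, luminescence read. Data corrected against DMSO-only plates and normalized before curve fitting.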
HT1080-NT tox: kills 2HG-producing HT-1080-NT fibrosarcoma cells; HT-1080-NT fibrosarcoma viability, CellTiter-Glo ATP luminescence, 48 h; Potency, µM (titrated, usually from 46.1 µM), most hits filed as cytotoxic; actives 1.6% (n = 360,000); AID 686970;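 also: NT is the 2HG producing partner of a matched IDH1 knockdown line; nearly all actives have a fitted effect of over 55% in size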
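HT-1080-NT; 750 cells/well; 5% FBS RPMI; 48 h compound, 37 degrees C; CellTiter-Glo luminescence; curve fitting and curve-class assignment.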
KB-V1 MDR tox: KB-V1 MDR subline cytotoxicity; KB-V1 MDR cells viability, CellTiter-Glo, 72 h; Potency, µM (highest dose often 46.1 µM), usual class: cytotoxic; actives 3.4% (n = 400,000); AID 1347076; also: nearly all actives have a fitted effect of over 60% in size
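Cells of the MDR subline KB-V1 are plated, dosed with compound at multiple concentrations, and incubated 72 h at 37 degrees C; CellTiter-Glo is then added and luminescence read after 10 min.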
ATXN2 expr inh: reduces ATXN2 reporter expression in HEK-293 cells. HEK-293 ATXN2-luciferase reporter, luminescence, 24 h. Potency, µM (series often up to 57 µM), usual class: inhibitors. actives 0.72% (n = 360,000). AID 1745845; also: nearly all actives have a fitted effect of over 55% in size
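qHTS (up to 57 uM final) was run with 24 h compound exposure of reporter cells at 37 °C. Each well was multiplexed: SteadyGlo luminescence measured ATXN2-luciferase expression after a fluorogenic Gly-Phe-AFC viability readout (25 uM final).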
ATXN viability: cell viability loss in ATXN counter-screen; Potency, µM (doses to about 56.7 µM), hits mostly cytotoxic; actives 0.49% (n = 400,000); S2 cells (HEK-293 line with an ATXN2-luciferase reporter) viability, CellTiter-Fluor protease fluorescence, 24 h; AID 651635; also: nearly all actives have a fitted effect of over 40% in size
HT1080 IDH1KD tx: HT-1080 IDH1 knockdown cell toxicity (counter line); AID 686971; Potency, µM (top dose mostly 46.1 µM), usual class: cytotoxic; HT-1080 IDH1 knockdown viability, ATP luminescence, 48 h; actives 2% (n = 360,000)
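% activity derives from luminescence (CellTiter-Glo), normalised to DMSO and no-cell wells. HT-1080-IDH1KD cells, 750/well, had 48 h compound exposure at 37 °C.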
Each line names hits and unclear results; the compound was inactive in the other large screens. Calls follow the shape of the dose curve; as a rule, active = well fitted curve in the direction sought with a large enough effect; inconclusive = small, poorly fitted or top-dose-only effect, or another doubt; inactive = no such curve, though single readings can be large; an effect the other way counts as inactive or inconclusive.

COc1ccc(-c2nc3c(C(=O)NCCN(C)C)cccc3c3ccccc23)cc1	KB-3-1 tox inconclusive, HT1080-NT tox inconclusive, KB-V1 MDR tox 2.3µM, ATXN viability inconclusive, HT1080 IDH1KD tx inconclusive
COc1ccc2c(c1)C/C(=C\c1ccc(N(C)C)cc1)C2=O	none (no result: HT1080-NT tox, ATXN2 expr inh, ATXN viability, HT1080 IDH1KD tx)
CCCCCc1cc(=O)oc2c(C(CCN(CC)CC)c3ccc(OC)cc3)c(OC)cc(OC)c12 (configuration not stated)	KB-3-1 tox inconclusive, HT1080-NT tox inconclusive, KB-V1 MDR tox inconclusive, ATXN2 expr inh inconclusive, ATXN viability 31.6µM
O=C1NC(Cc2ccccc2)C(=O)Nc2ccc(Br)cc21 (configuration not stated)	none (no result: ATXN2 expr inh)
COC(=O)c1cn(NC(=O)c2cc([N+](=O)[O-])ccc2F)c(=O)c2ccccc12	KB-3-1 tox inconclusive, HT1080-NT tox inconclusive, KB-V1 MDR tox 12µM, ATXN2 expr inh 1.1µM, HT1080 IDH1KD tx 9.2µM
COCc1ccc(C(=O)N2CCOc3ccc(CN4CCN(c5ccc(F)cc5)CC4)cc3C2)o1	none (no result: KB-3-1 tox, HT1080-NT tox, KB-V1 MDR tox, ATXN2 expr inh, HT1080 IDH1KD tx)
COc1cc(OC)c(/C=C/c2ccccn2)c(OC)c1	KB-3-1 tox 5.17µM (no result: HT1080-NT tox, ATXN2 expr inh, ATXN viability, HT1080 IDH1KD tx)
O=c1[nH][nH]c2c1C(c1cccc(C(F)(F)F)c1)OC(CCc1ccccc1)C2 (configuration not stated)	ATXN viability inconclusive, HT1080 IDH1KD tx inconclusive
COc1cccc(/C=N/NC(=O)c2cccc([N+](=O)[O-])c2)c1OS(=O)(=O)c1ccccc1	KB-V1 MDR tox 10µM, ATXN viability inconclusive
CC(C)(C)c1ccc(NC(=S)NCc2cccnc2)cc1	none
CCC(C)/C(C)=N/NC(=O)c1ccc(CSc2nc3ccccc3s2)cc1 (configuration not stated)	KB-3-1 tox inconclusive, KB-V1 MDR tox 23µM
Cn1nc(C(C)(C)C)cc1C(=O)N1CCCCC1c1cc(C(=O)Nc2cccc(C#N)c2)no1 (configuration not stated)	HT1080-NT tox inconclusive, ATXN viability inconclusive
CCCCCCSc1cccc(-c2nc3ccc(C)cn3c2NCc2ccccc2)c1	HT1080-NT tox inconclusive, ATXN viability inconclusive
Cc1ccc2[nH]c(-c3cccc(F)c3)cc(=O)c2c1	KB-3-1 tox 0.41µM, HT1080-NT tox 1.6µM, HT1080 IDH1KD tx 1.5µM
O=C1NC(=O)C(=Cc2ccc(-c3ccc(F)cc3)o2)S1	none (no result: KB-3-1 tox, HT1080-NT tox, KB-V1 MDR tox, ATXN viability, HT1080 IDH1KD tx)
O=C(C1CCC(CNS(=O)(=O)c2cccc3nsnc23)CC1)N1CCN(c2ccccn2)CC1 (configuration not stated)	KB-V1 MDR tox 18µM
COc1ccc(-c2ccnc(SCC(=O)c3ccc(OC)c(OC)c3)n2)cc1	KB-V1 MDR tox 16.4µM
Cc1c(C(=O)NCc2ccc3c(c2)OCCO3)sc(=O)n1Cc1ccc2c(c1)OCO2	KB-V1 MDR tox inconclusive
O=C1C=CC(=O)N1c1ccc(OC(F)F)cc1	KB-3-1 tox inconclusive, HT1080-NT tox inconclusive, KB-V1 MDR tox inconclusive, ATXN2 expr inh inconclusive, HT1080 IDH1KD tx 16.4µM (no result: ATXN viability)
Cc1ccc(/C=C/c2nc3ccccc3c(=O)n2CCc2ccccc2)cc1	KB-V1 MDR tox 2.6µM
CCN(CC(O)CON=C1c2ccccc2-c2ccccc21)S(=O)(=O)c1ccc(C)cc1 (configuration not stated)	KB-V1 MDR tox 18.4µM, ATXN2 expr inh inconclusive
CC1CC(C)CN(Cc2nc(N)nc(Nc3ccccc3)n2)C1 (configuration not stated)	none
COc1ccccc1CNC(=O)C1CC2Cn3c(nc4cc(C)c(C)cc43)C2N1C (configuration not stated)	KB-3-1 tox 13µM
O=C(CCNS(=O)(=O)c1cccc2nsnc12)NC1CCCc2ccccc21 (configuration not stated)	none
O=C1Nc2ccccc2/C1=C/c1ccc([N+](=O)[O-])cc1	none
Cc1ccccc1OCCSc1nnc(-c2ccc([N+](=O)[O-])cc2)o1	none (no result: HT1080-NT tox, HT1080 IDH1KD tx)
CCOc1ccc(N(C(C)C(=O)NCCSc2ccc(Cl)cc2)S(C)(=O)=O)cc1 (configuration not stated)	KB-3-1 tox inconclusive (no result: HT1080-NT tox, HT1080 IDH1KD tx)
Cc1nn(C)c(C)c1CN(Cc1nc(-c2cc(F)ccc2F)oc1C)C1CC1	KB-V1 MDR tox 16µM, ATXN viability inconclusive, HT1080 IDH1KD tx inconclusive
S=C(Nc1ccc(Oc2ccccc2)cc1)NC1CCCCCC1	KB-3-1 tox inconclusive, HT1080-NT tox inconclusive, KB-V1 MDR tox inconclusive, HT1080 IDH1KD tx inconclusive
COc1ccc(OC)c2[nH]c(=O)c(CCNC(=O)C3CCCCC3)cc12	KB-V1 MDR tox 9.2µM
COc1ccc(OC)c2[nH]c(=O)c(CCNC(=O)c3ccc(S(=O)(=O)N4CCCCC4)cc3)cc12	KB-V1 MDR tox 8.2µM
CC1CC1C(=O)OCC(=O)NCc1ccccc1 (configuration not stated)	none
CCn1c(SCC(=O)N2CCN(c3cccc(Cl)c3)CC2)nc2ccccc2c1=O	KB-V1 MDR tox 9.2µM
COc1ccc(-c2noc(-c3ccccc3C(=O)N3CCOCC3)n2)cc1	KB-V1 MDR tox 9.2µM
Cc1nn(C)c(C)c1CN(Cc1nc(-c2ccc(F)cc2F)oc1C)C1CC1	KB-V1 MDR tox inconclusive
NC(Cc1ccc(Cl)cc1)c1csc(NC(=O)NCC2CCCCC2)n1 (configuration not stated)	KB-3-1 tox inconclusive, HT1080-NT tox 16.4µM, KB-V1 MDR tox 16.4µM, ATXN2 expr inh inconclusive, ATXN viability 35.5µM, HT1080 IDH1KD tx 16.4µM
COc1cccc(/C=N/NC(=O)C(=O)Nc2ccccc2OC(F)(F)C(F)F)c1O	KB-3-1 tox 9.2µM, HT1080-NT tox inconclusive, KB-V1 MDR tox inconclusive, ATXN2 expr inh 10µM, ATXN viability inconclusive, HT1080 IDH1KD tx inconclusive

Screening results as filed in PubChem.
